From PubChem BioAssay
KLF5 inh = inhibitors of KLF5 expression; DLD-1 KLF5 promoter-luciferase reporter, luminescence; inhibition, % at 5 µM; hit rate 0.23% among 290,000; AID 1700;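 active means inhibition above a per-plate limit of that plate's mean compound inhibition plus 3 SD, cut at about 60% in these data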;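 further: higher means less KLF5 promoter-driven luciferase light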
Gli-Sufu antag = Gli-Sufu pathway antagonism; hit rate 0.74% among 340,000; Sufu-KO-LIGHT fibroblasts, Gli luciferase reporter luminescence; inhibition, % at 5 µM;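 active means inhibition above about 55%, limit read from the data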
697 NFkB inh = lowers PMA/ionomycin-induced NF-kB signal in 697 B cells; 697 B-cell NF-kB luciferase reporter, 16 h; inhibition, % at 4 µM; hit rate 0.33% among 330,000; AID 435022; in the data active means inhibition above about 35%
Jurkat NFkB inh = lowers PMA/ionomycin-induced NF-kB signal in Jurkat cells. PMA/ionomycin-induced NF-kB luciferase reporter, luminescence. hit rate 0.53% among 330,000. inhibition, % at 4 µM; in the data active means inhibition above about 50%
Mdm2 MdmX PPI = inhibitors of human Mdm2/MdmX interaction; O15151+Q00987; SaOS-2 split-luciferase Mdm2/MdmX complementation, luminescence; inhibition, % at 8 µM; hit rate 3% among 330,000; AID 485346;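 active means inhibition of at least 50% at 8 µM in the primary screen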
Target sequence (O15151 whole entry, looked up): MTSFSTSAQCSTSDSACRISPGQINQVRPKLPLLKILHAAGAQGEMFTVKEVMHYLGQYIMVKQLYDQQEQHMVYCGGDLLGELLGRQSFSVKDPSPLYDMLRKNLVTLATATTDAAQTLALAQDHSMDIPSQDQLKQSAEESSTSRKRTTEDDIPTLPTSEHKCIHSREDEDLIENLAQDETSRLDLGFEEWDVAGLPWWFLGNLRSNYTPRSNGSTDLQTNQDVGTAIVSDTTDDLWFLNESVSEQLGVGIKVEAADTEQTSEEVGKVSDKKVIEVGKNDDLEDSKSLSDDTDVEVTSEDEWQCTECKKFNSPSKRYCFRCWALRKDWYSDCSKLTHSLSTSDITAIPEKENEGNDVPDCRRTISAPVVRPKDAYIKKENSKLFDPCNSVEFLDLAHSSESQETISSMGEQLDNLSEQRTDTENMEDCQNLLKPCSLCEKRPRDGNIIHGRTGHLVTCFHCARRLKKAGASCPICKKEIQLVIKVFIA
Target sequence (Q00987 whole entry, looked up): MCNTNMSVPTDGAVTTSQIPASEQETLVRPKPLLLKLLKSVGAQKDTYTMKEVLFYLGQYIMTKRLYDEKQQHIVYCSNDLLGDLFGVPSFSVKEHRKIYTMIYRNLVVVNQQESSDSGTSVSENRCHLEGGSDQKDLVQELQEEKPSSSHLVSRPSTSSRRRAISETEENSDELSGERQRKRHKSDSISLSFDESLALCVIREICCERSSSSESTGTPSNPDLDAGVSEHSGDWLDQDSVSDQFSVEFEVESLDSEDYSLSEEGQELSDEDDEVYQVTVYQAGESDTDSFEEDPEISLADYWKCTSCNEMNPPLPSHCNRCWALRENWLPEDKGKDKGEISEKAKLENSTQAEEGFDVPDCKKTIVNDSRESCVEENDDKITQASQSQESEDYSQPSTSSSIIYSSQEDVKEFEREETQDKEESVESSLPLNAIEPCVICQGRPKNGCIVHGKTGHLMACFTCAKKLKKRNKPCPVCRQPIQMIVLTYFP
aSyn 5UTR inh = 5' untranslated region of α-synuclein, MLPCN primary screen; alpha-synuclein 5'UTR reporter, inhibitor activity; inhibition, % (tested at 7.5 µM); hit rate 0.82% among 300,000; AID 1813; in the data active means inhibition above about 60%;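 further: H4 neuroglioblastoma cells stably carrying SNCA 5'UTR luciferase fusion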
697 NFkB conf = lowers PMA/ionomycin-induced NF-kB signal in 697 B cells. hit rate 35% among 2,000. AID 449746. 697 B-cell NF-kB luciferase, 16 h. shares compounds with 697 NFkB inh. inhibition, % at 4 µM; in the data active means inhibition mostly above about 28%, no sharp cut-off; inactive means mostly below about 22%
Hits are given with their value; 0 = inactive; - = no result shown. The list is not random: actives were taken first. Their share in the collection is about 4.1%.

SMILES	KLF5 inh	Gli-Sufu antag	697 NFkB inh	Jurkat NFkB inh	Mdm2 MdmX PPI	aSyn 5UTR inh	697 NFkB conf
Cn1c(SCC(=O)NCCc2ccccc2)ncc(C(=O)Nc2ccc(F)cc2)c1=O	-	0	0	0	0	0	-
COc1ccc(NC(=O)CSc2ccc3nnc(CCNC(=O)c4ccccc4)n3n2)cc1OC	0	0	0	0	0	0	-
Cc1cccc(OCC(=O)Nc2nnc(S(=O)(=O)N3CCCCCC3)s2)c1	0	0	0	0	0	0	-
Cc1ccc(/C=C/C(=O)NC2=NCCS2)cc1	0	0	0	0	0	0	0
Cc1ccn2cc(-c3ccc(Br)cc3)nc2c1	0	0	0	0	0	63	0
ClCc1nnc(-c2ccccc2)o1	0	0	35	0	0	0	29
Cc1ccccc1Oc1nc2c(c(=O)n(C)c(=O)n2C)n1C	0	0	0	0	0	0	-
CCOC(=O)c1[nH]c(C)c(C(=O)NCCc2ccc(OC)cc2)c1C	0	0	36	0	0	0	0
COc1ccc(-c2c(NC(=O)C(C)C)n(C)c3ccccc3c2=O)cc1	0	0	0	0	0	0	-
N=c1c(C(=O)NC2CCCC2)cc2c(=O)n3ccccc3nc2n1CCN1CCOCC1	0	0	49.0	0	0	0	50.5
Cc1ccc(C(=O)NC(=S)Nc2ccc(-c3cc4ccccc4oc3=O)cc2)c(C)c1	0	0	36.0	0	0	88.3	0
CN1CCN(C(=O)c2cc(Cl)ccc2NC(=O)c2ccc(Cl)cc2Cl)CC1	0	0	0	0	0	0	-
O=C(C1CCC(=O)N(C2CC2)C1)N1CCN(c2cccc(Cl)c2)CC1 (stereo not given)	0	0	0	0	0	0	-
COc1cc2[nH]c(=S)n(CC3CCCO3)c(=O)c2cc1OC (stereo not given)	0	0	37	0	0	0	0
Cc1nn(C)cc1CN1CCC(CO)(CCOc2ccccc2)CC1	0	0	43	0	0	0	0
C#CCOc1c(/C=C\c2nc(O)c([N+](=O)[O-])c(=O)[nH]2)cc(Br)cc1OC	0	0	0	0	0	0	-
O=C(OCc1ccc([N+](=O)[O-])cc1)c1cc(=O)c2ccccc2o1	0	0	0	0	0	0	-
Cc1cc(C(=O)Nc2ccc3ccccc3c2)oc1C	0	0	0	0	0	0	-
Cc1ccc(C(=O)Nc2ncc(Cc3ccc(F)cc3)s2)o1	0	0	0	0	0	0	-
Oc1ccc(Oc2ccc3c(C(F)(F)F)cc(C(F)(F)F)nc3n2)cc1	0	0	46	0	0	0	0
Cc1cc(Cl)c(S(=O)(=O)NC(C(=O)O)C(C)C)cc1OCC(=O)NC1CCCCC1 (stereo not given)	0	0	37.0	0	0	0	0
O=C(/C=C/c1ccccc1)Nc1ccc2c(c1)OCCO2	0	0	0	0	0	0	0
CCCC(=O)NC(c1ccccc1Cl)c1c(O)ccc2ccccc12 (stereo not given)	0	0	0	0	0	0	-
O=C1/C(=C\c2ccccc2)CCc2c1[nH]c1ccccc21	0	0	0	0	0	0	-
O=C(O)CCC(=O)c1ccc2c(c1)CCCC2	0	-	35	0	0	0	0
SMILES	KLF5 inh	Gli-Sufu antag	697 NFkB inh	Jurkat NFkB inh	Mdm2 MdmX PPI	aSyn 5UTR inh	697 NFkB conf
NC(=O)CC(NC(=O)c1ccccc1)c1ccc(NCCN2CCCCC2)c([N+](=O)[O-])c1 (stereo not given)	0	0	0	0	0	0	-
CCc1n[nH]c(=S)n1/N=C/c1cc(Br)c(O)c(OC)c1	0	0	36.4	0	0	0	0
COc1ccc(C(=O)Nc2ccc(NC(=O)CSc3nnc(-c4ccncc4)n3C)cc2)cc1	0	0	38.0	0	0	0	0
Cc1nn(C)c(C)c1CNC(=O)Nc1cccc(Cl)c1	0	0	0	0	0	0	-
N#CC1=C(N)Oc2cc(Nc3ccccc3)ccc2C1c1ccncc1 (stereo not given)	0	0	37	0	0	0	41
Nc1ccc2nc(NC(=O)C3CCCCC3)sc2c1	0	0	0	0	0	0	-
C#CCN(Cc1ccccc1)S(=O)(=O)C=C	-	0	35.7	0	0	-	30.5
Nc1ccc(C(=O)N/N=C/c2cccc(Oc3ccccc3)c2)cc1	0	0	0	0	0	0	-
COc1cccc(N2CCN(S(=O)(=O)c3cc4c(cc3C)N(C)CCO4)CC2)c1	0	0	0	0	0	0	-
Cc1ccccc1Nc1nc(Cl)c(C=O)s1	0	0	35.1	0	0	0	39.5
CCOC(=O)c1ccc(N2C(=O)c3n[nH]c(C)c3C2c2ccc(OC)cc2)cc1 (stereo not given)	0	0	0	0	0	0	-
CN(C)CCNS(=O)(=O)c1ccc(N2CCc3ccccc32)c([N+](=O)[O-])c1	0	0	0	0	0	0	-
Cc1ccc(C(=O)c2ccc(O)cc2)cc1C	0	0	0	0	0	-	-
Cc1ccc(NC(=O)c2ccc(-c3nn(C)c(=O)c4ccccc34)cc2)cc1	0	0	42.1	0	0	0	0
CC1CC(C)(C)Nc2ccc(OC(=O)c3ccco3)cc21 (stereo not given)	0	0	53.4	0	0	70.3	63.1
CCOC(=O)c1ccc(N2CCN(C(C)=O)CC2)c(NC(=O)c2cccnc2)c1	0	0	0	0	0	0	-
COC(=O)C1=C(C(=O)OC)[C@@H]2N(Cc3ccccc3)c3ccccc3[C@@]23C[C@@H](C(=O)OC)N(C(C)=O)C3=N1	-	0	0	0	0	0	-
NS(=O)(=O)c1ccc(CCNC(=S)NC(=O)c2ccccc2Br)cc1	-	0	0	0	0	-	-
CC(=O)c1cccc(Nc2nc3ccccc3n3cnnc23)c1	0	0	0	0	0	0	-
COc1cc(OC)cc(-c2cc3nc(C)c(CCC(=O)NCc4ccccc4)c(C)n3n2)c1	0	0	38	0	0	75	45
Cc1ccc(S(=O)(=O)/C(=C\N(C)C)c2cnc(Cl)s2)cc1	0	0	36.3	0	0	0	0
NS(=O)(=O)c1ccc(Nc2nc(-c3ccc(F)cc3)cs2)cc1	0	0	0	0	0	0	-
COc1cccc(CNC(C)(C)CO)c1OCc1ccc(Cl)cc1	0	0	0	0	0	0	-
O=C(NC1CCCCCC1)c1cc(-c2ccccn2)nc2ccccc12	0	0	0	0	0	0	-
O=[N+]([O-])c1ccc(Sc2ncccn2)c([N+](=O)[O-])c1	0	0	40.0	0	0	0	0
CCc1ccc(-c2nnn(CCC(=O)OC)n2)cc1	0	0	52.1	0	0	77.1	64.0
Brc1cc2[nH]cnc2c2ccccc12	0	0	38.8	0	0	0	0
CC1=CC(C)(C)Nc2ccc(OC(=O)C(Cc3ccccc3)N3C(=O)c4ccccc4C3=O)cc21 (stereo not given)	0	0	65.9	0	0	0	49.5
CC1CCN(CCCNC(=O)COc2cc(=O)n(C)c3ccccc23)CC1	0	0	36.5	0	0	0	22.8
